In PubChem BioAssay:

assay: NFkB reporter suppression in cystic fibrosis bronchial cells – cell-based, uHTS hits, panel, cytotoxicity readout, dose response (AID 624344); settings: CF bronchial epithelial cells, PAF-induced NFkB reporter inhibition, with PAF, run 1; at 79 µM (top of the series) unless noted

SMILES	inhibition
Cc1ccc(N=Cc2cc3c(cc2O)OC(N)=C(C#N)C3c2ccccc2)cc1 (stereo unspecified)	79.8%
O=C(Nc1cccc(S(=O)(=O)N2CCCCC2)c1)Nc1ccc(Cl)cc1Cl	103%
COc1ccc(/C=N/NC(=O)c2[nH]c3ccc(Br)cc3c2-c2ccccc2)cc1	88.4%
COc1ccc(NC(=O)c2cc3c(-c4ccc(OC)c(OC)c4)nn(C)c3s2)cc1OC	107%
CCOC(=O)c1[nH]c(C)c(C(=O)N2CCc3ccccc32)c1C	34.1%
CS(=O)(=O)c1ncc(Cl)c(C(=O)Nc2ccc(OC(F)F)cc2)n1	91.4%
CC(C)=CCc1c(O)cc(O)c2c1OC(c1ccc(O)cc1)CC2=O (stereo unspecified)	93.2%
O=C1C=C(NC2=CC3OC(c4ccccc4)OCC3OC2=O)CCC1 (stereo unspecified)	103%
COc1cccc(-c2cc(NC=O)c3ncc(-c4ccc(C(C)=O)cc4)n3c2)c1	84.6%
Cc1nc([N+](=O)[O-])c(Sc2nc3ccc([N+](=O)[O-])cc3[nH]2)n1Cc1ccccc1	101%
O=c1c(-c2c(O)cc(O)c3c2O[C@H](c2ccc(O)cc2)CC3)c(-c2ccc(O)cc2)oc2cc(O)cc(O)c12	105%
Cc1c([N+](=O)[O-])c2ccc(O)cc2n1-c1ccccc1	109%
CCN1CCN(Cc2ccc(NC(=O)c3ccc(C)c(NC(=O)N4CCNC4=O)c3)cc2C(F)(F)F)CC1	103%
COCc1cc(S(=O)c2ccc(Cl)cc2)nc(C)n1 (stereo unspecified)	103%
O=C(c1cc([N+](=O)[O-])ccc1N1CCOCC1)N1CCN(c2ccccc2)CC1	116%
Oc1ccc(Cl)cc1Cc1cc(Cl)ccc1O	103%
